From PubChem BioAssay (NCI)
Compounds without any hit were thinned out: in the full panel of roughly 83,000, 20% have a hit.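 Activity criterion: percent growth below 10, measured after cells in 96-well plates were exposed to a single compound concentration for 48 hours.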 Unmarked numbers belong to inactive results.

These molecules were tested on MDA-MB-468 breast (assay: NCI-60 one-dose screen, 48 h (100 = growth as untreated, 0 = no growth, -100 = all killed)). Conditions: 10 µM unless noted.

| SMILES | growth [%] |
| --- | --- |
| Clc1ccc2c(c1)nnn1c3ncccc3c(Br)c21 | 76.1 |
| COc1ccc(-c2c3c(cn2Cc2cccc(OC)c2)-c2oncc2CCC3)cc1 | 88.7 |
| CCOC(=O)c1cnc2ccccc2c1Cl | 97.4 |
| NNc1ncnc2nc[nH]c12 | 36.8 |
| CN(C)CC(=O)Nc1nc(-c2cccc(NS(=O)(=O)c3cccc4c(N(C)C)cccc34)c2)cs1 | 62 |
